High-throughput results from PubChem.
This is a sample that favours compounds with a hit; in the whole collection about 3.6% have one here.
CF NFkB block: blocks PAF-induced NF-kB reporter in cystic fibrosis cells; KKLEB NF-kB-GFP reporter, GFP fluorescence overnight; inhibition, % at 5 µM; 360,000 compounds, 0.86% hits;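 active means at least 50% inhibition at 5 µM, scaled per plate between neutral and stimulator controls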;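 further: PAF is a Pseudomonas aeruginosa culture filtrate used as stimulus; plate controls were PAF-stimulated DMSO wells for no effect and unstimulated DMSO wells for full effect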
HSP90 refold inh: HSP90 refolding inhibition in rabbit reticulocyte lysate; luciferase refolding luminescence, 3 h; inhibition, % at 5.6 µM; 290,000 compounds, 0.91% hits;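 active means inhibition above the screen-wide mean plus 3 SD, computed separately per campaign, cut at about 16% in these data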;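 further: 0% = DMSO wells and 100% = 60 µM geldanamycin wells; inhibitors lower the luminescence because luciferase stays unfolded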
Peg3 prom inh: Peg3 promoter activity inhibition; HeLa PEG-Prom luciferase reporter, luminescence, overnight; inhibition, % at 20 µM; 360,000 compounds, 1.7% hits;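 active means inhibition of at least 50% at 20 µM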
LGR2 antag: blocks bursicon-induced cAMP signaling via Drosophila LGR2. 380,000 compounds, 0.35% hits. inhibition, % at 9.99 µM. HEK293 LGR2, CRE-luciferase, bursicon-stimulated, 4 h;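 active means drop in luminescence signal, shown as inhibition above about 50% in the replicate tests, limit read from the data, passing the limit was not always enough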;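 further: agonist challenge used bursicon conditioned medium at about half maximal strength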
KKLEB cytotox: CF airway cell cytotoxicity counter-screen; KKLEB CF airway cells viability, ATPlite luminescence, overnight; stronger effect = lower value; cells stimulated with P. aeruginosa culture filtrate; activity change (cytotoxicity), % at 5 µM; 360,000 compounds, 0.36% hits; AID 602141;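 active means corrected activity change at or below -50% at 5 µM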
Mdm2-MdmX inh: disrupts the human Mdm2-MdmX interaction; SaOS-2 split-luciferase Mdm2/MdmX complementation, luminescence; inhibition, % at 8 µM; 330,000 compounds, 3% hits;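 active means inhibition of at least 50% at 8 µM in the primary screen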
Target sequence (O15151 whole entry, looked up): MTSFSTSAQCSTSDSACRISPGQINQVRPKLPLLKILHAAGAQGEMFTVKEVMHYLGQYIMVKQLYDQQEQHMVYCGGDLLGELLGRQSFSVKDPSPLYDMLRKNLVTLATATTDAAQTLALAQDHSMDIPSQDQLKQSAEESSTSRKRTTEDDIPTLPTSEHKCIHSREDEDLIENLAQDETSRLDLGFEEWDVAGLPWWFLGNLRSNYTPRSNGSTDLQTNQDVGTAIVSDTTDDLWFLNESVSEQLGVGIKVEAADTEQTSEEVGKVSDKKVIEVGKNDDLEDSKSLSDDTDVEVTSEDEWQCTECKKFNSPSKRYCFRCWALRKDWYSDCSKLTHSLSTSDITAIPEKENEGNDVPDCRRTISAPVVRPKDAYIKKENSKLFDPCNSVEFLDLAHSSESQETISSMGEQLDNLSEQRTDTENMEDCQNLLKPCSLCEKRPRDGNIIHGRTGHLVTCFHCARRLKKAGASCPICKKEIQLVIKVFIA
Target sequence (Q00987 whole entry, looked up): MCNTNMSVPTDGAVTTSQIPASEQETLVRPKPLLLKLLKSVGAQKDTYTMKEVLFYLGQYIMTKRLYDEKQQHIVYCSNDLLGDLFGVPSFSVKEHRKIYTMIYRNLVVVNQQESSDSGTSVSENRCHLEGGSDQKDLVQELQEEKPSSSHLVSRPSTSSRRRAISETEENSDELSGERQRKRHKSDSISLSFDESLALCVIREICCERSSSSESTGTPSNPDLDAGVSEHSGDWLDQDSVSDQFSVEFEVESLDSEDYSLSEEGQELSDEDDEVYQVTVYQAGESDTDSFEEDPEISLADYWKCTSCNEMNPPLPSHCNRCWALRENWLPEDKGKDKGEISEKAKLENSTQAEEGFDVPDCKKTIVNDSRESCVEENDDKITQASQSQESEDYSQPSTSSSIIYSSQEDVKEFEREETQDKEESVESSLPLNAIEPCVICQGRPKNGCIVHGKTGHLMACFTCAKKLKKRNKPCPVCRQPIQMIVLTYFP
Mdm2 MdmX conf: confirmation of human Mdm2/MdmX interaction inhibitors | shares compounds with Mdm2-MdmX inh | Mdm2-MdmX binding, luminescent assay | inhibition, % at 8 µM | 10,000 compounds, 55% hits | AID 489028; in the data active means inhibition above about 40%
Full FLuc ctr: full-length luciferase inhibition in Mdm2/MdmX counter-screen; shares compounds with Mdm2-MdmX inh; inhibition, % at 8 µM; SaOS-2 full-length luciferase counterscreen, luminescence; 6,200 compounds, 77% hits;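 active means mean inhibition at 8 µM reaching about 37%, which flags the compound as non-specific, limit read from the data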;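 further: p53-null SaOS-2 cells with luciferase driven by a doxycycline-inducible promoter; compound on cells about two nights before reading with doxycycline added after day one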
Numbers without * were called inactive; ? = inconclusive; . = no result shown.

SMILES | CF NFkB block | HSP90 refold inh | Peg3 prom inh | LGR2 antag | KKLEB cytotox | Mdm2-MdmX inh | Mdm2 MdmX conf | Full FLuc ctr
O=C(N/N=C/c1ccc(-c2ccc(S(=O)(=O)Nc3ncccn3)cc2)o1)c1cc2ccccc2cc1O | 17 | 4 | 2 | . | -19 | 54* | 36 | .
COCCNC(=O)C[C@H]1C=C[C@H](NS(=O)(=O)c2ccc(C)cc2)[C@H](CO)O1 | . | . | . | 2 | . | . | . | .
COC(=O)c1cn(C(=O)c2ccc(C)cc2C)c2ccccc12 | 18 | 4 | 10 | -1 | -12 | 61* | 53* | 56*
CN1CCN(C(=O)CCN2C(=O)/C(=C\c3ccc(F)cc3)SC2=S)CC1 | 7 | . | 15 | 9 | 12 | 25 | . | .
CCn1c(SCc2ccccc2Cl)nc2nc3c(cc2c1=O)CCCC3 | -7 | 2 | 32 | 5 | -24 | . | . | .
CNS(=O)(=O)c1ccc2c3c(cccc13)C(=O)N2C | 9 | -1 | 9 | 0 | -2 | 15 | . | .
NC(N)=N/N=C/c1ccc(OCc2ccc(Cl)cc2)cc1 | 35 | 0 | 110* | . | -31 | 98* | 32 | .
CCN1C(=O)c2cccc3c(NC(=O)C4CCCCC4)ccc1c23 | -48 | 0 | 9 | -4 | 5 | 55* | 24 | .
O=C(CSc1nc(-c2ccco2)cc(C(F)(F)F)n1)Nc1ccc2c(c1)CCC2 | -1 | 2 | -10 | . | -5 | 52* | 61* | 45*
CN1[C@H](CO)[C@@H]2c3ccccc3N(C(=O)Nc3ccccc3F)C[C@@H]21 | . | . | . | -10 | . | . | . | .
Cc1ccc(NC(=O)Nc2nc3ccc(S(C)(=O)=O)cc3s2)cc1 | -14 | . | -14 | -9 | 11 | 14 | . | .
C/C=C/c1cnc2c(c1)C(=O)N([C@@H](C)CO)C[C@@H](C)[C@H](CN(C)C(=O)CN1CCOCC1)O2 | . | . | . | -7 | . | . | . | .
Cc1ccc(C(=O)/C=C2\NCCNC2=O)cc1 | -11 | 7 | -170 | . | 0 | -84 | . | .
O=C(NNc1cccc(Cl)n1)c1ccccc1CC[N+](=O)[O-] | 1 | 1 | 17 | 12 | -4 | 92* | -9 | .
C[C@H](CO)N1C[C@H](C)[C@H](CN(C)S(=O)(=O)c2ccc(Cl)cc2)Oc2ccc(NC(=O)c3ccncc3)cc2CC1=O | . | . | . | 2 | . | . | . | .
CC1(C)C[C@H](O)[C@]2(CO)[C@H](O)C[C@]3(C)C(=CCC4[C@@]5(C)CC[C@H](O)C(C)(C)C5CC[C@]43C)[C@@H]2C1 (stereo partly specified) | 69* | . | 95* | 12 | -65* | 100* | 28 | .
COc1cc(C(=S)N2CCN(c3cccc(Cl)c3)CC2)ccc1O | -39 | 0 | 9 | 13 | 1 | 55* | 55* | 51*
CN(C)CCCN(C(=O)c1ccc(S(=O)(=O)N2CCc3ccccc3C2)cc1)c1nc2c(F)cc(F)cc2s1 | 10 | . | -34 | . | -6 | 31 | . | .
Cc1[nH]nc(-c2ccc(OCc3cnn(-c4ccccc4)c3)c(C)c2O)c1Oc1ccccc1 | 29 | 3 | 48 | . | -26 | 56* | 51* | 53*
COc1ccc(S(=O)(=O)N[C@H]2C=C[C@@H](CC(=O)NCc3ccccc3F)O[C@H]2CO)cc1 | . | . | . | -7 | . | . | . | .
CN(C)C(=O)C[C@H]1C[C@@H]2c3cc(NC(=O)Nc4ccc(F)cc4)ccc3O[C@@H]2[C@@H](CO)O1 | . | . | . | -2 | . | . | . | .
O=C(N/N=C/c1c(F)cccc1Cl)C(=O)N1CCCCCC1 | -7 | -7 | 0 | -4 | -4 | 56* | 0 | .
COc1ccc2cc(CN(CC3CCCO3)C(=S)Nc3ccccc3)c(=O)[nH]c2c1 (stereo unspecified) | -15 | 2 | 20 | . | -8 | 52* | 51* | 57*
CC(C)(C)c1ccc(CS(=O)(=O)CC2(O)CCN(C(=O)c3cccc(C(F)(F)F)c3)CC2)cc1 | 9 | -1 | 12 | . | -4 | 61* | 1 | .
COc1ccc(/C=N/NC(=S)Nc2cc(S(=O)(=O)N3CCOCC3)ccc2N2CCOCC2)cc1O | 11 | -2 | 48 | -14 | -14 | 51* | 45* | 83*
SMILES | CF NFkB block | HSP90 refold inh | Peg3 prom inh | LGR2 antag | KKLEB cytotox | Mdm2-MdmX inh | Mdm2 MdmX conf | Full FLuc ctr
COc1ccc(NC(=O)N(C)C[C@H]2OCCCC[C@H](C)Oc3ccc(NC(=O)c4ccccc4)cc3C(=O)N([C@H](C)CO)C[C@H]2C)cc1 | . | . | . | -1 | . | . | . | .
COc1ccc(-c2c([C@H]3[C@H]4C=CC[C@@H](C)[C@@H]4C(=O)N3Cc3ccccc3)ccc3ccccc23)cc1 | 38 | . | 1 | 15 | -17 | 69* | 16 | .
CCCNC(=O)Nc1ccc2c(c1)C(=O)N(C)C[C@@H](OC)[C@@H](C)CN[C@@H](C)CO2 | . | . | . | 1 | . | . | . | .
CS(=O)(=O)c1ccc(Nc2nc(C(N)COCc3ccccc3)cs2)cc1 (stereo unspecified) | -16 | . | 10 | 17 | -23 | . | . | .
Cc1cccc(NCc2ccc(O)c3ncccc23)c1 | 26 | 1 | 20 | ? | -9 | 77* | 74* | 43*
CCOc1cc2nc(-c3ccc(OC)c(OC)c3)nc(N3CCOCC3)c2cc1OC | . | 4 | . | . | . | 53* | 45* | 83*
Cc1ccc(-n2nc3c(=O)n(CC(=O)NCc4ccccc4)nc(C)c3c2C)cc1 | -3 | -2 | 17 | -4 | 5 | 3 | . | .
Cc1cccc(NC(=S)N=Nc2c(O)n(C)c3ccc(S(=O)(=O)N4CCOCC4)cc23)c1 | -5 | -2 | 3 | -5 | -3 | 54* | 54* | 64*
COc1cc(OC)cc(C(=O)Oc2c(CN3CCOCC3)cc(Cl)c3cccnc23)c1 | -3 | 1 | 10 | -6 | 6 | 50* | 45* | 34
CC(=O)N(C)C[C@@H]1Oc2cc(-c3cncnc3)ccc2S(=O)(=O)N([C@H](C)CO)C[C@H]1C | . | . | . | -2 | . | . | . | .
COc1ccc2oc(-c3ccc(NC(=O)c4ccc(N5CCOCC5)c([N+](=O)[O-])c4)cc3)nc2c1 | 54* | 1 | 29 | -10 | -60* | 56* | 28 | .
COc1cc(OC)c(OC)cc1/C=N/Nc1ncnc2c1[nH]c1ccccc12 | 30 | 2 | 89* | . | -29 | 84* | 55* | 12
COc1cccc(S(=O)(=O)N(C)C[C@H]2Oc3ncc(-c4cccc(C(=O)N(C)C)c4)cc3C(=O)N([C@@H](C)CO)C[C@@H]2C)c1 | . | . | . | -11 | . | . | . | .
